Results from the supplement of paper PMC10849652.
Of roughly 7,900 targets only a part is listed; those with a hit were picked by preference. About 0.6% of all pairs of compound and target were hits. Values without a mark were called inactive.

How the values were obtained:
Test in all cases: log2 fold change, soluble protein after heating vs DMSO (PISA); higher = thermal stabilisation; K562 cells, 10 uM, 30 min; active = over 0.2 and 3.5 SD of the protein, either way, in both replicates (recomputed)
saracatinib = compound: CN1CCN(CCOc2cc(OC3CCOCC3)c3c(Nc4c(Cl)ccc5c4OCO5)ncnc3c2)CC1 [saracatinib]
Summary of the method: (§1)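 For each measurement, 10 μM compound was applied for 30 min to K562 cells at 2×10^6 cells/mL. Aliquots were heated for 3 min across 48°C-58°C, pooled, and extracted in PBS with 0.5% NP-40 at 4°C; the supernatant after 21,000xg for 90 min was soluble protein. This was quantified by TMTpro 16plex LC-MS/MS with channel sums equalised, and thermal stability was reported relative to control samples from duplicates, on a log2 fold-change scale.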

sotrastaurin = compound: CN1CCN(c2nc(C3=C(c4c[nH]c5ccccc45)C(=O)NC3=O)c3ccccc3n2)CC1 [sotrastaurin]
Summary of the method: as §1

alvocidib = compound: CN1CC[C@H](c2c(O)cc(O)c3c(=O)cc(-c4ccccc4Cl)oc23)[C@H](O)C1 [alvocidib]
Summary of the method: as §1

Tubastatin A = compound: CN1CCc2c(c3ccccc3n2Cc2ccc(C(=O)NO)cc2)C1 [Tubastatin A]
Summary of the method: as §1

[1] = compound: CNC(=O)C1=CC=CC=C1NC2=NC(=NC=C2Cl)NC3=C(C=C(C=C3)N4CCOCC4)OC
Summary of the method: as §1

defactinib = compound: CNC(=O)c1ccc(Nc2ncc(C(F)(F)F)c(NCc3nccnc3N(C)S(C)(=O)=O)n2)cc1 [defactinib]
Summary of the method: as §1

rucaparib = compound: CNCc1ccc(-c2[nH]c3cc(F)cc4c3c2CCNC4=O)cc1 [rucaparib]
Summary of the method: as §1

[2] = compound: CNc1nc(-c2ccc3c(N)n[nH]c3c2)cc(N2C[C@@H](C(=O)NC3CCCCC3)CC[C@H]2C)n1
Summary of the method: as §1

encorafenib = compound: COC(=O)N[C@@H](C)CNc1nccc(-c2cn(C(C)C)nc2-c2cc(Cl)cc(NS(C)(=O)=O)c2F)n1 [encorafenib]
Summary of the method: as §1

[3] = compound: COC(=O)[C@H](CCSC)NC(=O)C1=C(C=C(C=C1)NC[C@H](CS)N)C2=CC=CC=C2
Summary of the method: as §1

[4] = compound: COC1=CC=C(C=C1)CN2C=CC3=C2C=C(C=C3)C(=O)NO
Summary of the method: as §1

filanesib = compound: CON(C)C(=O)N1N=C(c2cc(F)ccc2F)S[C@@]1(CCCN)c1ccccc1 [filanesib]
Summary of the method: as §1

zotarolimus = compound: CO[C@H]1C[C@@H]2CC[C@@H](C)[C@@](O)(O2)C(=O)C(=O)N2CCCC[C@H]2C(=O)O[C@H]([C@H](C)C[C@@H]2CC[C@H](n3cnnn3)[C@H](OC)C2)CC(=O)[C@H](C)/C=C(\C)[C@@H](O)[C@@H](OC)C(=O)[C@H](C)C[C@H](C)/C=C/C=C/C=C/1C [zotarolimus]
Summary of the method: as §1

idasanutlin = compound: COc1cc(C(=O)O)ccc1NC(=O)[C@@H]1N[C@@H](CC(C)(C)C)[C@](C#N)(c2ccc(Cl)cc2F)[C@H]1c1cccc(Cl)c1F [idasanutlin]
Summary of the method: as §1

alisertib = compound: COc1cc(Nc2ncc3c(n2)-c2ccc(Cl)cc2C(c2c(F)cccc2OC)=NC3)ccc1C(=O)O [alisertib]
Summary of the method: as §1

[5] = compound: COc1cc2nc(-c3cc(F)ccc3O)nc(N[C@@H]3CNC[C@H]3C(C)(C)O)c2cc1OC
Summary of the method: as §1

gefitinib = compound: COc1cc2ncnc(Nc3ccc(F)c(Cl)c3)c2cc1OCCCN1CCOCC1 [gefitinib]
Summary of the method: as §1

[6] = compound: COc1cccc2cc(-c3nc([C@H]4CC[C@H](C(=O)O)CC4)n4ncnc(N)c34)[nH]c12
Summary of the method: as §1

lapatinib = compound: CS(=O)(=O)CCNCc1ccc(-c2ccc3ncnc(Nc4ccc(OCc5cccc(F)c5)c(Cl)c4)c3c2)o1 [lapatinib]
Summary of the method: as §1

pictilisib = compound: CS(=O)(=O)N1CCN(Cc2cc3nc(-c4cccc5[nH]ncc45)nc(N4CCOCC4)c3s2)CC1 [pictilisib]
Summary of the method: as §1

Chain of UniProt P32019 (P32019 whole entry, looked up): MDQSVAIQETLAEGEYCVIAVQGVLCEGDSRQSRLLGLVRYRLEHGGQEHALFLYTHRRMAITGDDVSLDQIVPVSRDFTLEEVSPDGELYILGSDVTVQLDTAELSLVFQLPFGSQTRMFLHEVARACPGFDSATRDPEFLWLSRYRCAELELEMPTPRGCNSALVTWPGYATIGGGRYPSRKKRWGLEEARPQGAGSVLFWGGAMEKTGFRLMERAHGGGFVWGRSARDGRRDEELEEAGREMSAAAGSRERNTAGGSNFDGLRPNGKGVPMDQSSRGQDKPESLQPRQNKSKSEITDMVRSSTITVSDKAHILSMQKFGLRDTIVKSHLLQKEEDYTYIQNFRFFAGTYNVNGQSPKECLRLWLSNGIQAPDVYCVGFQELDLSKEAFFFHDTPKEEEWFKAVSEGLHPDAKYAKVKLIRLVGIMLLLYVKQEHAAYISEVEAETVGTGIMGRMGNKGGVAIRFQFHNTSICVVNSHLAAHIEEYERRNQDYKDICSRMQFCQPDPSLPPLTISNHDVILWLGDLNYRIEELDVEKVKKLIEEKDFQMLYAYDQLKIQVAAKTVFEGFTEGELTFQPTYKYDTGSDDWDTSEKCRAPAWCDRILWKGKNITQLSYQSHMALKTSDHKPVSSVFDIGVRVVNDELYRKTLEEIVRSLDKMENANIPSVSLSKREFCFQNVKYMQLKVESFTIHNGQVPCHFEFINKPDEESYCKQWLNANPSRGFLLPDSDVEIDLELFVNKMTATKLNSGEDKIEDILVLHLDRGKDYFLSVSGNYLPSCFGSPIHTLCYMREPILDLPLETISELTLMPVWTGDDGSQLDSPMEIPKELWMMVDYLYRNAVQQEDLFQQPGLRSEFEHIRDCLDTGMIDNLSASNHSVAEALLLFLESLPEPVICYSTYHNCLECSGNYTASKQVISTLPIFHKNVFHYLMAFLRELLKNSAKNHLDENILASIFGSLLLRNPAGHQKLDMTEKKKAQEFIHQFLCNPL
Chain of UniProt Q96AQ8 (Q96AQ8 whole entry, looked up): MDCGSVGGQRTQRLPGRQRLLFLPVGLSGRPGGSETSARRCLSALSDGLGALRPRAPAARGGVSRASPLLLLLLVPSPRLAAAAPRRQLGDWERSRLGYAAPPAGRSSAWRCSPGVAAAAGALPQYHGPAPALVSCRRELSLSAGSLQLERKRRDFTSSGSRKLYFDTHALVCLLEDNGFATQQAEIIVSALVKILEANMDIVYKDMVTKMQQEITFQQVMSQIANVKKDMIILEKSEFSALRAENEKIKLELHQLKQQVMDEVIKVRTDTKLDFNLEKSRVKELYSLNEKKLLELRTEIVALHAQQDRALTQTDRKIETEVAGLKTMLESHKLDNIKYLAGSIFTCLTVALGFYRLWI
Chain of UniProt Q86WA8 (Q86WA8 whole entry, looked up): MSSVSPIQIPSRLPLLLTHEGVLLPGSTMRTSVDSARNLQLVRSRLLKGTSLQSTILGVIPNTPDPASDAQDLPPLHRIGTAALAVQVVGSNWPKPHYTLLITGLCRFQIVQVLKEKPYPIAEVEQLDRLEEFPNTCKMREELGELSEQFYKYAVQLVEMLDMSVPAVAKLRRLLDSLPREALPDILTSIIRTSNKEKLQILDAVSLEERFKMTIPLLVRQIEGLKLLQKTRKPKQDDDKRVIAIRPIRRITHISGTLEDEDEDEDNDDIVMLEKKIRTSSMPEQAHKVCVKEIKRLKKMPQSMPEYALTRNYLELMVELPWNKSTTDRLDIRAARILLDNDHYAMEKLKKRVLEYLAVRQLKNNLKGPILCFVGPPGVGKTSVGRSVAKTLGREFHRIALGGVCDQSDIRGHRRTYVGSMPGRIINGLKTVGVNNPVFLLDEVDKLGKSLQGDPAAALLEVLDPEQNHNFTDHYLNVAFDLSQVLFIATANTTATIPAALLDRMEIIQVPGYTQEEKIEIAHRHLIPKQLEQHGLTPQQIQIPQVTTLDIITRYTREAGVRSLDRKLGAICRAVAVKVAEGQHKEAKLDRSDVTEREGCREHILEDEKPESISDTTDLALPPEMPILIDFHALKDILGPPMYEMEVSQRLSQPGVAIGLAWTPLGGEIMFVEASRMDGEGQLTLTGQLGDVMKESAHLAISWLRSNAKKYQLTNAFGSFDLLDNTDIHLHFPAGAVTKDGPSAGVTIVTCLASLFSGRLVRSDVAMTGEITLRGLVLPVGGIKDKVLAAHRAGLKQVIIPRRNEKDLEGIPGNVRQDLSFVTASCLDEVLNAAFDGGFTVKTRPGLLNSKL
Chain of UniProt A8MWY0 (A8MWY0 whole entry, looked up): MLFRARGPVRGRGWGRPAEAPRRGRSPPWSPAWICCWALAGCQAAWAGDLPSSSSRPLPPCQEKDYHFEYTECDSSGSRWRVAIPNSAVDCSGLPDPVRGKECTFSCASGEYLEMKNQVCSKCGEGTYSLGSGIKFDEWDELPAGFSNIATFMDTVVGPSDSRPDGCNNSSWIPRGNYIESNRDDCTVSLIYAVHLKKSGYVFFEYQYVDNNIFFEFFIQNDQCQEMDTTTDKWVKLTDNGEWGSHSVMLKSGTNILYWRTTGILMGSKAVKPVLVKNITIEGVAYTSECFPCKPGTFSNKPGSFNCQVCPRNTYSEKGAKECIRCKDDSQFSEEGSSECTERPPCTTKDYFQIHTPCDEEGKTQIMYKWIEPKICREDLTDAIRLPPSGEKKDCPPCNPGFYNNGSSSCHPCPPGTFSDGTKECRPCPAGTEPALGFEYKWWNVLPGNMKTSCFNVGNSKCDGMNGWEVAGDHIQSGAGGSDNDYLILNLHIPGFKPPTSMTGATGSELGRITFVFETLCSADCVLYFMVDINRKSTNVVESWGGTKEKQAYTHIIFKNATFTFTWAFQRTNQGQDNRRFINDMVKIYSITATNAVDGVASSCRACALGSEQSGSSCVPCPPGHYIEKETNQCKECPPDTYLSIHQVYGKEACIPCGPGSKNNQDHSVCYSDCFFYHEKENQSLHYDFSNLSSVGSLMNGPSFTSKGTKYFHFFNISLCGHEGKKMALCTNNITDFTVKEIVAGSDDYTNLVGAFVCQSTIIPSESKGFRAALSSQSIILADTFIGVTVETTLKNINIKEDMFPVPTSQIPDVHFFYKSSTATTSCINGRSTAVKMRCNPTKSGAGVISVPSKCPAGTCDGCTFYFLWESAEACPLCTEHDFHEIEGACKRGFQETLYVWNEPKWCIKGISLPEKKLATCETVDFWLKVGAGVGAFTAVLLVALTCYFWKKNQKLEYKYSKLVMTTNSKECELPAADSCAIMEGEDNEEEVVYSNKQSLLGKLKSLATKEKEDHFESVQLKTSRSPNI
Chain of UniProt Q16539 (Q16539 whole entry, looked up): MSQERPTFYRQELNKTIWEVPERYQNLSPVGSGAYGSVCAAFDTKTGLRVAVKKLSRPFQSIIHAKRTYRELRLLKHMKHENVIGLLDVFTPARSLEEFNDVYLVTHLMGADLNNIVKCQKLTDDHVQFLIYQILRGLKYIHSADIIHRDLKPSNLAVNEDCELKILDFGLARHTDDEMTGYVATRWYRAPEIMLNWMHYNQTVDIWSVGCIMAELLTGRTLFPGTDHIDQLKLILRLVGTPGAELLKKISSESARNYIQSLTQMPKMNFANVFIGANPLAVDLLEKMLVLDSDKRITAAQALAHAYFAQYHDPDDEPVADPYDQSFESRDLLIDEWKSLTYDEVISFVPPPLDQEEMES
Chain of UniProt O14733 (O14733 whole entry, looked up): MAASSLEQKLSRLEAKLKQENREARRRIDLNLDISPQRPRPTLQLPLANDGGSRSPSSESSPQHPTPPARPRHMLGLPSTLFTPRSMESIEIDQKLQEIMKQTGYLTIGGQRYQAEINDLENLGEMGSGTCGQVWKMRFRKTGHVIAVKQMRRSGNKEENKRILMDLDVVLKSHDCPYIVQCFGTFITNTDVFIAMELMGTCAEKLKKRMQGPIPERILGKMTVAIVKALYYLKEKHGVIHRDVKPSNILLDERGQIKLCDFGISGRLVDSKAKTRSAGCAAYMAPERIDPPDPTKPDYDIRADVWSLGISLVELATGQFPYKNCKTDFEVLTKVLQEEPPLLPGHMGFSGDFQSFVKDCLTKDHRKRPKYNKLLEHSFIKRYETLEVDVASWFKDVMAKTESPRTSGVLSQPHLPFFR
Chain of UniProt O14880 (O14880 whole entry, looked up): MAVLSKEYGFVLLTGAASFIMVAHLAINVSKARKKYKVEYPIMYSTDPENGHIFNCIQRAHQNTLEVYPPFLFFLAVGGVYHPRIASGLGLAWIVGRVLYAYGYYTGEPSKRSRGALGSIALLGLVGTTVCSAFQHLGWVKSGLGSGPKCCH
Chain of UniProt Q9UGP4 (Q9UGP4 whole entry, looked up): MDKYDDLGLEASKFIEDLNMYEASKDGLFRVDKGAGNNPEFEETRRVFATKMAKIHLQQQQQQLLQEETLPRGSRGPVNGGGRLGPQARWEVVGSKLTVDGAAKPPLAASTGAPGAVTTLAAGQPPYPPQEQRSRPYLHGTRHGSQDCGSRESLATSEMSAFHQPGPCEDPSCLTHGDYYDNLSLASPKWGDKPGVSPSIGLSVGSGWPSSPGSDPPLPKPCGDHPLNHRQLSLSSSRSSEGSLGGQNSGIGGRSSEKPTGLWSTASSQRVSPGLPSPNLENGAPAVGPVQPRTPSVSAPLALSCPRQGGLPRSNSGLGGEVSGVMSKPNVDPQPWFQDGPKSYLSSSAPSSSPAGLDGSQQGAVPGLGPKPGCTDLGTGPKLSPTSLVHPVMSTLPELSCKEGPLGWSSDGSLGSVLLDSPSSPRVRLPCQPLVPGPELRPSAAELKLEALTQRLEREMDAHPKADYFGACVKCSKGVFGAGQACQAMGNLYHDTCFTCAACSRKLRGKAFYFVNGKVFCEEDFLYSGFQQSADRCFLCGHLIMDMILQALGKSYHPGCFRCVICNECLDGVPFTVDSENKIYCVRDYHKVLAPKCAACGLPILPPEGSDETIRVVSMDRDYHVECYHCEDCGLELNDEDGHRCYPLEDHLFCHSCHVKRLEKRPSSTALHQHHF

Row | Target | log2 fold change (saracatinib) | log2 fold change (sotrastaurin) | log2 fold change (alvocidib) | log2 fold change (Tubastatin A) | log2 fold change [1] | log2 fold change (defactinib) | log2 fold change (rucaparib) | log2 fold change [2] | log2 fold change (encorafenib) | log2 fold change [3] | log2 fold change [4] | log2 fold change (filanesib) | log2 fold change (zotarolimus) | log2 fold change (idasanutlin) | log2 fold change (alisertib) | log2 fold change [5] | log2 fold change (gefitinib) | log2 fold change [6] | log2 fold change (lapatinib) | log2 fold change (pictilisib)
1 | LUC7L2 (UniProt Q9Y383) | 0.022 | -0.01 | -0.246 | 0.007 | -0.304 (active) | -0.267 (active) | -0.077 | -0.047 | 0.065 | 0.03 | 0.05 | 0.121 | 0.113 | 0.093 | -0.032 | -0.048 | -0.052 | 0.008 | 0.04 | 0.095
2 | MGST3 (UniProt O14880) | 0.037 | 0.064 | 0.021 | -0.01 | -0.029 | 0.012 | -0.027 | -0.028 | -0.033 | 0.053 | -0.021 | -0.035 | -0.005 | 0.012 | 0.008 | 0.001 | 0.002 | 0.018 | -0.009 | 0.004
3 | INPP5B (UniProt P32019) | 0.024 | -0.079 | -0.076 | 0.07 | -0.007 | 0.112 | 0.066 | 0.043 | -0.151 | 0.141 | 0 | -0.015 | 0.002 | -0.003 | 0.03 | 0.052 | -0.008 | -0.043 | 0.006 | 0.04
4 | MEAK7 (UniProt Q6P9B6) | 0.043 | -0.004 | -0.056 | 0.028 | -0.088 | -0.041 | 0.008 | 0.026 | 0.02 | 0.088 | -0.046 | -0.109 | -0.002 | -0.013 | -0.012 | -0.101 | -0.142 | -0.055 | 0.087 | -0.063
5 | ILKAP (UniProt Q9H0C8) | -0.057 | -0.087 | -0.152 | 0.055 | -0.021 | -0.155 | 0.011 | 0.055 | 0.061 | -0.078 | 0 | -0.016 | 0.03 | -0.06 | -0.13 | 0.113 | 0.032 | -0.056 | -0.029 | -0.035
6 | LIMD1 (UniProt Q9UGP4) | 0.074 | -0.011 | -0.03 | -0.034 | -0.029 | -0.03 | -0.008 | -0.01 | 0.004 | 0.004 | 0.027 | -0.007 | 0.028 | 0.028 | -0.059 | 0 | -0.078 | -0.01 | 0.06 | -0.043
7 | IPO13 (UniProt O94829) | 0.111 | -0.123 | 0.013 | -0.03 | 0.001 | -0.04 | -0.016 | -0.109 | 0.039 | 0.033 | -0.017 | -0.144 | -0.039 | -0.038 | 0.021 | -0.024 | -0.047 | 0.008 | 0.038 | 0.109
8 | LONP2 (UniProt Q86WA8) | 0.006 | 0.003 | -0.029 | 0.135 | 0 | -0.12 | 0.067 | -0.079 | 0.13 | 0.007 | -0.002 | -0.019 | -0.02 | -0.177 | -0.115 | 0.375 | 0.129 | 0.015 | 0.1 | -0.041
9 | KIAA1324L (UniProt A8MWY0) | 0.018 | 0.014 | -0.056 | -0.017 | -0.014 | 0.033 | -0.021 | 0.023 | 0.015 | 0.006 | -0.03 | 0.091 | -0.09 | 0.07 | -0.013 | 0.028 | 0.109 | 0.049 | -0.026 | 0.005
10 | MAP2K7 isoform 4 (UniProt O14733) | 0.063 | 0.026 | -0.028 | -0.002 | -0.04 | -0.012 | 0.036 | -0.001 | 0.013 | -0.01 | -0.018 | -0.029 | -0.042 | -0.003 | -0.029 | 0.019 | -0.027 | 0.048 | -0.016 | 0.137
11 | LNPEP (UniProt Q9UIQ6) | 0.048 | 0.037 | 0.01 | -0.001 | -0.01 | -0.054 | -0.014 | -0.02 | -0.008 | 0.012 | 0.001 | -0.014 | -0.03 | -0.014 | -0.01 | 0.016 | 0.01 | 0.058 | 0.003 | 0.04
12 | MAP4 (UniProt E7EVA0) | 0.03 | -0.015 | 0.127 | 0.041 | -0.059 | 0.099 | 0.209 | 0.043 | 0.017 | 0.032 | -0.027 | 0.216 | -0.1 | 0.023 | -0.094 | -0.134 | 0.109 | -0.024 | 0.186 | 0.019
13 | IPO11 isoform 2 (UniProt Q9UI26) | 0.048 | -0.02 | -0.006 | -0.043 | 0.01 | -0.013 | -0.053 | -0.03 | -0.004 | 0.012 | 0.036 | -0.045 | 0.002 | -0.087 | -0.023 | -0.006 | -0.049 | 0.04 | 0.005 | 0.028
14 | MAPK14 (UniProt Q16539) | 0.261 | 0.001 | 0.014 | 0.074 | 0.546 | -0.137 | -0.02 | -0.03 | 0.684 | -0.055 | 0.024 | -0.055 | 0.059 | -0.361 | -0.014 | 0.014 | 0.796 (active) | 0.303 | -0.002 | -0.05
15 | KIFBP (UniProt Q96EK5) | -0.039 | 0.029 | -0.021 | -0.01 | 0.02 | -0.092 | 0.045 | -0.019 | 0.049 | -0.134 | 0.058 | -0.095 | 0.074 | -0.09 | 0.106 | -0.028 | 0.01 | 0.01 | -0.049 | -0.071
16 | MCUR1 (UniProt Q96AQ8) | -0.002 | 0.053 | -0.035 | 0.014 | 0.014 | -0.047 | -0.038 | 0.014 | -0.009 | -0.028 | -0.042 | 0.019 | -0.002 | -0.13 | 0.009 | 0.181 | 0.009 | 0.052 | -0.009 | 0.087
